Of roughly 7,900 targets only a part is listed; those with a hit were picked by preference. About 0.6% of all pairs of compound and target were hits. A number with no mark means an inactive call.

Chain of UniProt P49840 (P49840 whole entry, looked up): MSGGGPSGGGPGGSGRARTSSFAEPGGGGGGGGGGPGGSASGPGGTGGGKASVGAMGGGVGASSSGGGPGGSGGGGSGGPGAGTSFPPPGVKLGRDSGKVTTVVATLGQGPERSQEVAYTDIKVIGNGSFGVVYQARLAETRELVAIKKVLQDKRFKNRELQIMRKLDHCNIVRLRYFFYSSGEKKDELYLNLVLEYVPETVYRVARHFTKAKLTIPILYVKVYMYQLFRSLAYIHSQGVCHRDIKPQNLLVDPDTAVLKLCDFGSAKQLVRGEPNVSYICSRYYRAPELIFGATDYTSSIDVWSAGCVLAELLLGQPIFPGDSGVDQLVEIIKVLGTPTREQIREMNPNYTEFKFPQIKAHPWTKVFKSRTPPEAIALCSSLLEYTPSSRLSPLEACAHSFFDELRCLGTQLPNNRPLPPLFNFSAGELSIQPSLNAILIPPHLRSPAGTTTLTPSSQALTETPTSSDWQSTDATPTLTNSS
Chain of UniProt Q8IWJ2 (Q8IWJ2 whole entry, looked up): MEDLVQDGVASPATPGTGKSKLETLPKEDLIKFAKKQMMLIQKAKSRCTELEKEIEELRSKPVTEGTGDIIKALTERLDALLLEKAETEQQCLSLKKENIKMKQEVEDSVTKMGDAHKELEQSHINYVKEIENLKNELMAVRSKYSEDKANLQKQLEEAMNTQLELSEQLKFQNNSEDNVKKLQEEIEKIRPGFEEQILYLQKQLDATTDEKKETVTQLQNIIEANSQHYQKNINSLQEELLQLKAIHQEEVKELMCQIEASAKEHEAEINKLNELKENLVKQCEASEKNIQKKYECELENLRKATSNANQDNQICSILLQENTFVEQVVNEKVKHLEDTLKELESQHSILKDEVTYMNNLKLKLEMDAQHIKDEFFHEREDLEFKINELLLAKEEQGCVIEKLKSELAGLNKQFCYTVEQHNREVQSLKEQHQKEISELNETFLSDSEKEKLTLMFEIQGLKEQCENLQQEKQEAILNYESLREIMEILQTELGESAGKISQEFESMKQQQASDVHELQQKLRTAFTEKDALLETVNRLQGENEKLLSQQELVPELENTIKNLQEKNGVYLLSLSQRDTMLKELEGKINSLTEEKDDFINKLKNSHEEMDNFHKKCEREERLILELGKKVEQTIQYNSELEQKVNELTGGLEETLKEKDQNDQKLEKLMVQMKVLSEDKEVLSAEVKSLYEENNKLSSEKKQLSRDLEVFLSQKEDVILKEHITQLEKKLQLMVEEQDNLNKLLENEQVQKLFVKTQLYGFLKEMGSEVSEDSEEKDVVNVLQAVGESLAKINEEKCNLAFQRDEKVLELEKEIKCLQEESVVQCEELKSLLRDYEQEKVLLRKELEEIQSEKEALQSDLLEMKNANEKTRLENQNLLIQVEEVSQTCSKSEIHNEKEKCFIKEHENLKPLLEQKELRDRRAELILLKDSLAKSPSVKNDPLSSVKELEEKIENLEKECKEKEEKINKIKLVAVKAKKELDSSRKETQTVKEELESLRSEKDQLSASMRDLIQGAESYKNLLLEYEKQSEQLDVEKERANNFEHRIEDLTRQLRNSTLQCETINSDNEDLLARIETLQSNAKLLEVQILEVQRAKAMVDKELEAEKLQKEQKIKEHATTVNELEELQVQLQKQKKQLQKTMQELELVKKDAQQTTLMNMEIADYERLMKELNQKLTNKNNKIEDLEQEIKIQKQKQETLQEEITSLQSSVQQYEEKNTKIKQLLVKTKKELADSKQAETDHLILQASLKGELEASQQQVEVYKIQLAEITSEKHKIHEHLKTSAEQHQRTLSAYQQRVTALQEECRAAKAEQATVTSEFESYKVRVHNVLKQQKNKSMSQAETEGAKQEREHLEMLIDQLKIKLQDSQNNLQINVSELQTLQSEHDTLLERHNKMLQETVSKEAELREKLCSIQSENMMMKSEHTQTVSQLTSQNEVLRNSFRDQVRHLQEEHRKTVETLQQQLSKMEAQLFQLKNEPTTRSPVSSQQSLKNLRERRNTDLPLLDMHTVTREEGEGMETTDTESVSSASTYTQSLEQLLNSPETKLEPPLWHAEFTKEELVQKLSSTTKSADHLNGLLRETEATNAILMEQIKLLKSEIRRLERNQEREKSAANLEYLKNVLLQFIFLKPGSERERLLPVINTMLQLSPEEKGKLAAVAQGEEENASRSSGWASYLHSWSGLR
Chain of UniProt P62879 (P62879 whole entry, looked up): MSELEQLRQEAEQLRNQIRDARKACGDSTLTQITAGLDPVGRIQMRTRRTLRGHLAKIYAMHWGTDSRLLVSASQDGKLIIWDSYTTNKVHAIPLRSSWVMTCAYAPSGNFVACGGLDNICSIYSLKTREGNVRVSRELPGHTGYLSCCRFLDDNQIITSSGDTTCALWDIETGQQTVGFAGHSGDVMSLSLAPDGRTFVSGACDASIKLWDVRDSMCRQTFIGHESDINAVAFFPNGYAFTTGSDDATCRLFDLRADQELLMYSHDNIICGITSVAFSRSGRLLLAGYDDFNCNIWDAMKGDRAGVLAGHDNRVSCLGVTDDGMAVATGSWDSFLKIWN
Chain of UniProt Q96JB3 (Q96JB3 whole entry, looked up): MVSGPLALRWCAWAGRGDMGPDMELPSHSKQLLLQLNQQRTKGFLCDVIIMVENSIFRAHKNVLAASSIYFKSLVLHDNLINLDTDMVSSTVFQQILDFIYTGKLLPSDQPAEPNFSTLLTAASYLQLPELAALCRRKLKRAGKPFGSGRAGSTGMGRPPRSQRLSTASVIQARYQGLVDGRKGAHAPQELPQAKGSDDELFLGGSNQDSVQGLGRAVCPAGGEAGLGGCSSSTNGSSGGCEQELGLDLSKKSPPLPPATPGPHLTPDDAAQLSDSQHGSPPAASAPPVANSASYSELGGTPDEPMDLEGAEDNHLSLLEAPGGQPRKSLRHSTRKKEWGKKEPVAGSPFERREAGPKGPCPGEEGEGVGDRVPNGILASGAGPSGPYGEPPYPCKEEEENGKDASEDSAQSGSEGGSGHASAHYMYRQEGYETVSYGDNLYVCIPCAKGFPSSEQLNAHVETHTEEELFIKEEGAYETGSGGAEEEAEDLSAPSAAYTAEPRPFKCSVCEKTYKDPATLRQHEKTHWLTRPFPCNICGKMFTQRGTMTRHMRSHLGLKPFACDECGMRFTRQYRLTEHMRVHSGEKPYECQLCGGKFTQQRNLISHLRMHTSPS
Chain of UniProt Q8TEQ6 (Q8TEQ6 whole entry, looked up): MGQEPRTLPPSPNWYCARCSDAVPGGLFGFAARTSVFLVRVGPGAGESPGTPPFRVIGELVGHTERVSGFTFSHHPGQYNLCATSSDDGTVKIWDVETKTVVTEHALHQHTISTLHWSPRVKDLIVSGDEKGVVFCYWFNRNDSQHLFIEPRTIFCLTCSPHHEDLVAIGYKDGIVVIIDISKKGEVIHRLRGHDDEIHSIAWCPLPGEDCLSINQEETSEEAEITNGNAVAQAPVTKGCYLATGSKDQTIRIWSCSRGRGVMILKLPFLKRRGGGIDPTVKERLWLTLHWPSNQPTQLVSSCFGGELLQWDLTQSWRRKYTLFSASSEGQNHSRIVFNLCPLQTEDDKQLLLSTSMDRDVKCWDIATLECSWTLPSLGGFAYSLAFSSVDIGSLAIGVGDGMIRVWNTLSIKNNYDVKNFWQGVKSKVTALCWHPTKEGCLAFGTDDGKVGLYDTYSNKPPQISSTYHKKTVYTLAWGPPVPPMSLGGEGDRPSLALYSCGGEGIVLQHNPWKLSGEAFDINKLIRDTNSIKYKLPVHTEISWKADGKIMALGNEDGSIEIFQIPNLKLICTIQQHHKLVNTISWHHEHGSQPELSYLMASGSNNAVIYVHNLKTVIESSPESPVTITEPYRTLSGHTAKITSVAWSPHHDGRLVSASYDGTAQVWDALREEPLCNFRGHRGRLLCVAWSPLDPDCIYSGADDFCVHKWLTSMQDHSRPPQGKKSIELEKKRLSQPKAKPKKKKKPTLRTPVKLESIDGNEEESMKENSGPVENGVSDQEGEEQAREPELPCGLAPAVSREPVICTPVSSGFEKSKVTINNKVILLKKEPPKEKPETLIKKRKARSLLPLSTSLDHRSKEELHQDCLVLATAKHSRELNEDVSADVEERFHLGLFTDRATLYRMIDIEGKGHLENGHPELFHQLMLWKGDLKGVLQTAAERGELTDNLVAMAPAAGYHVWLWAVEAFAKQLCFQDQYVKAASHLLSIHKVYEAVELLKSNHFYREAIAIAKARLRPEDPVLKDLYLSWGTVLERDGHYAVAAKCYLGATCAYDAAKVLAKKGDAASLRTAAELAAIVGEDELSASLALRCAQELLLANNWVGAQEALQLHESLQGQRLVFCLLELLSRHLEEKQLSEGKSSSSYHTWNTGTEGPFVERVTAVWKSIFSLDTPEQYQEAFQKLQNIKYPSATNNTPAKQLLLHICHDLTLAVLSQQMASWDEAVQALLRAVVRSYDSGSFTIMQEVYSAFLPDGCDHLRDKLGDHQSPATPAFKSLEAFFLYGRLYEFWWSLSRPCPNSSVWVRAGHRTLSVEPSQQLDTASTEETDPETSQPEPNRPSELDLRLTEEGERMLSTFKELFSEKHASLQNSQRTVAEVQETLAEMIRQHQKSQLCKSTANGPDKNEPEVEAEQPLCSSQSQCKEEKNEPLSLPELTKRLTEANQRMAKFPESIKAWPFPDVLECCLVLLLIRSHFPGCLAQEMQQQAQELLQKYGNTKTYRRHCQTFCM
Chain of UniProt P09105 (P09105 whole entry, looked up): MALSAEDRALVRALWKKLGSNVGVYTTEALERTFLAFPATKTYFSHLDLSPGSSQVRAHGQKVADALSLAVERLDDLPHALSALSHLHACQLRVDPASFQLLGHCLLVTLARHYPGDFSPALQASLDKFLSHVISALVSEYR
Chain of UniProt O60725 (O60725 whole entry, looked up): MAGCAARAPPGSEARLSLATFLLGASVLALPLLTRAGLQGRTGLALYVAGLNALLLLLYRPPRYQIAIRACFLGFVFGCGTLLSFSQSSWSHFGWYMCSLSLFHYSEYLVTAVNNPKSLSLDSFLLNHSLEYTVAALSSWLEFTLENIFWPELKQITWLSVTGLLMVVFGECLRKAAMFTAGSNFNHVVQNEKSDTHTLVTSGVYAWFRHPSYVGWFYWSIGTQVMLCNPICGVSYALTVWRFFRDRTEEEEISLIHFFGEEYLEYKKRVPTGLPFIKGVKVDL

Compound in one test: CC(C)(C)Cn1c(N)nc2ccc(-c3[nH]c(C(C)(C)C)nc3-c3ccc(F)cc3)nc21 [ralimetinib]
The experiment in a line: log2 fold change, soluble protein after heating vs DMSO (PISA); higher = thermal stabilisation; K562 cells, 10 uM, 30 min; active = over 0.2 and 3.5 SD of the protein, either way, in both replicates (recomputed). Put shortly:
(§1)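 K562 cells at 2×10^6 cells/mL were exposed to 10 μM compound for 30 min, then aliquots were heated for 3 min across 48°C-58°C, pooled, and extracted in PBS containing 0.5% NP-40 at 4°C. The supernatant after 21,000xg for 90 min was taken as soluble protein and measured by TMTpro 16plex LC-MS/MS with channel sums equalised. Thermal stability is reported relative to control samples, with values from duplicates. Fold changes are given on a log2 scale.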
Take GNB2 (UniProt P62879): the log2 fold change was 0.016.

GTF2B (UniProt Q00403): the log2 fold change is 0.044.

Turning to GTF2E1 (UniProt P29083), the log2 fold change was -0.018.

Turning to GPX4 (UniProt P36969), the log2 fold change was 0.01.

For HMGB3 (UniProt O15347), the log2 fold change is 0.163.

With GAPVD1 isoform 6 (UniProt Q14C86), the log2 fold change was 0.056.

For the target FNTB (UniProt P49356), the log2 fold change is -0.016.

In the case of FKBP4 (UniProt Q02790), the log2 fold change is -0.016.

With IFRD1 (UniProt O00458), the log2 fold change is -0.014.

In the case of IFT80 isoform 3 (UniProt Q9P2H3), the log2 fold change was -0.02.

On to IFI30 (UniProt P13284), for which the log2 fold change is -0.05.

With GALNT1 (UniProt Q10472), the log2 fold change was 0.101.

As to FUBP3 (UniProt Q96I24), the log2 fold change was 0.023.

ICMT (UniProt O60725): the log2 fold change was 0.163.

For the target GCC2 (UniProt Q8IWJ2), the log2 fold change is 0.131.

As to HIC2 (UniProt Q96JB3), the log2 fold change is 0.218.

Turning to HRC (UniProt P23327), the log2 fold change is -0.039.

Regarding HSD17B12 (UniProt Q53GQ0), the log2 fold change is -0.037.

With HMGCR isoform 3 (UniProt P04035), the log2 fold change is -0.005.

As for GOLPH3 (UniProt Q9H4A6), the log2 fold change was -0.005.

For the target GEMIN5 (UniProt Q8TEQ6), the log2 fold change is 0.034.

For the target FUCA2 (UniProt Q9BTY2), the log2 fold change is 0.019.

As to HNRNPH1 (UniProt P31943), the log2 fold change was -0.018.

Turning to GNPAT (UniProt O15228), the log2 fold change is 0.02.

For the target GOPC (UniProt Q9HD26), the log2 fold change was 0.259.

With HPCAL1 (UniProt P37235), the log2 fold change was -0.117.

Regarding GTF2A2 (UniProt P52657), the log2 fold change was -0.078.

On to GSK3A (UniProt P49840), for which the log2 fold change was -0.061.

For HBQ1 (UniProt P09105), the log2 fold change was -0.034.

In the case of HOOK3 (UniProt Q86VS8), the log2 fold change is 0.033.

Regarding HEXA (UniProt P06865), the log2 fold change was -0.062.

GGA2 (UniProt Q9UJY4): the log2 fold change was -0.153.

In the case of HNRNPC isoform 2 (UniProt P07910), the log2 fold change is 0.106.

For H2AFX (UniProt P16104), the log2 fold change is 0.193.

HDDC2 (UniProt Q7Z4H3): the log2 fold change is 0.085.

Compound in the next test: CC(C)(O)CC(=O)NCCn1ccc2ncnc(Nc3ccc(Oc4cccc(C(F)(F)F)c4)c(Cl)c3)c21
The description is as above. Put shortly: as §1
On to GNB2 (UniProt P62879), for which the log2 fold change was 0.013.

Take GTF2B (UniProt Q00403): the log2 fold change was -0.215.

For GTF2E1 (UniProt P29083), the log2 fold change is -0.178.

Consider GPX4 (UniProt P36969), for which the log2 fold change is 0.003.

For the target HMGB3 (UniProt O15347), the log2 fold change is -0.007.

On to GAPVD1 isoform 6 (UniProt Q14C86), for which the log2 fold change was -0.111.

Regarding FNTB (UniProt P49356), the log2 fold change is -0.025.

With FKBP4 (UniProt Q02790), the log2 fold change is -0.036.

For IFRD1 (UniProt O00458), the log2 fold change is -0.002.

As for IFT80 isoform 3 (UniProt Q9P2H3), the log2 fold change is -0.118.

IFI30 (UniProt P13284): the log2 fold change is 0.063.

Regarding GALNT1 (UniProt Q10472), the log2 fold change was 0.018.

As to FUBP3 (UniProt Q96I24), the log2 fold change was -0.083.

Consider ICMT (UniProt O60725), for which the log2 fold change is -0.032.

For the target GCC2 (UniProt Q8IWJ2), the log2 fold change was 0.

As for HIC2 (UniProt Q96JB3), the log2 fold change is 0.065.

As for HRC (UniProt P23327), the log2 fold change was 0.132.

On to HSD17B12 (UniProt Q53GQ0), for which the log2 fold change is 0.289 (active).

Consider HMGCR isoform 3 (UniProt P04035), for which the log2 fold change was -0.023.

GOLPH3 (UniProt Q9H4A6): the log2 fold change is -0.031.

For the target GEMIN5 (UniProt Q8TEQ6), the log2 fold change is -0.049.

In the case of FUCA2 (UniProt Q9BTY2), the log2 fold change was 0.026.

With HNRNPH1 (UniProt P31943), the log2 fold change is 0.

As for GNPAT (UniProt O15228), the log2 fold change is -0.053.

Turning to GOPC (UniProt Q9HD26), the log2 fold change was -0.04.

For HPCAL1 (UniProt P37235), the log2 fold change is -0.018.

As to GTF2A2 (UniProt P52657), the log2 fold change was -0.026.

GSK3A (UniProt P49840): the log2 fold change is -0.107.

On to HBQ1 (UniProt P09105), for which the log2 fold change was -0.078.

In the case of HOOK3 (UniProt Q86VS8), the log2 fold change is -0.109.

Take HEXA (UniProt P06865): the log2 fold change is 0.024.

Turning to GGA2 (UniProt Q9UJY4), the log2 fold change was -0.048.

As to HNRNPC isoform 2 (UniProt P07910), the log2 fold change was 0.195.

As to H2AFX (UniProt P16104), the log2 fold change is 0.036.

As to HDDC2 (UniProt Q7Z4H3), the log2 fold change is 0.003.

The record behind these values is the supplement of paper PMC10849652.
